In all, about 2,400 compounds went through this assay and about 1,700 (71%) were called active.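 Rule for the calls: active = choline transporter activity left, mean of duplicates at 10 µM, below buffer-only control mean minus 3 SD; inactive = the rest.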 The set was probably picked from earlier hits. Not all results are given here.

The target in this experiment is High affinity choline transporter 1 (Homo sapiens) (UniProt Q9GZV3). The experiment is described as follows: human choline transporter blockers – cell-based, membrane potential dye, duplicate, confirmation (AID 493221). As to conditions: CHT-expressing cells, at 10 µM, LV-to-AA substituted CHT, HEK293 cells.
Sequence of High affinity choline transporter 1 (Homo sapiens) (Q9GZV3 whole entry, looked up): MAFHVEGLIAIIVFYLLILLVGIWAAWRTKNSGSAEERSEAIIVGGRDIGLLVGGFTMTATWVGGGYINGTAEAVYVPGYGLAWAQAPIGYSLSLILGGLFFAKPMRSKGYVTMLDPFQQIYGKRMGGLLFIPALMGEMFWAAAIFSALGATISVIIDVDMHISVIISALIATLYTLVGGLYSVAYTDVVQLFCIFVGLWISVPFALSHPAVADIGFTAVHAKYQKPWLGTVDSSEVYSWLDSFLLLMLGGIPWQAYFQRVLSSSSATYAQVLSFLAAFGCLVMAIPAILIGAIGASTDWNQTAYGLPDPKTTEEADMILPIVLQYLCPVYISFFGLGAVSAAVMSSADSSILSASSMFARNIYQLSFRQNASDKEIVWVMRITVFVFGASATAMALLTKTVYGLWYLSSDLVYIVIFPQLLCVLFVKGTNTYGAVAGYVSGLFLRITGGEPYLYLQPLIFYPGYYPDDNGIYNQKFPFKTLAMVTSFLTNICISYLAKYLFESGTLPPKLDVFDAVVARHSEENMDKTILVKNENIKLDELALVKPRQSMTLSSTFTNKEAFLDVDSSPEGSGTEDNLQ
As for `COc1ccc(C(=O)NC(=S)NNC(=O)CCc2ccccc2)cc1`, the CHT activity remaining % of control (hits give low values) is 66.3% (active).

`CCOc1ccccc1Nc1ccc2nonc2c1[N+](=O)[O-]`: the CHT activity remaining % of control (hits give low values) was 33.1% (active).

For the compound `O=C(NCCCn1ccnc1)C(=O)c1cn(CC(=O)N2CCCCCC2)c2ccccc12`, the CHT activity remaining % of control (hits give low values) is 59.8% (active).

For the compound `CC(C)(C)NC(=O)NC(=O)CN1CCC(Cc2ccccc2)CC1`, the CHT activity remaining % of control (hits give low values) was 43.5% (active).

As for `Cc1cccnc1NC(=O)c1cccc(S(=O)(=O)N2CCN(c3ccc(F)cc3)CC2)c1`, the CHT activity remaining % of control (hits give low values) was 56.9% (active).

`Cc1ccccc1-n1c(C)cc(/C=N/NC(=O)c2ccc(CN3CCOCC3)cc2)c1C`: the CHT activity remaining % of control (hits give low values) is 69.4% (active).

With `O=C(Nc1ccccc1C(=O)NCCCn1ccnc1)c1ccc(Cl)cc1Cl`, the CHT activity remaining % of control (hits give low values) was 52.6% (active).

Turning to `CCOc1ccc(/C=C2\SC(=S)N(NC(=O)c3ccncc3)C2=O)cc1OC`, the CHT activity remaining % of control (hits give low values) was 69.4% (active).

Take `O=C(CCCN1C(=O)CSc2ncccc21)N1CCN(c2cccc(C(F)(F)F)c2)CC1`: the CHT activity remaining % of control (hits give low values) is 42.1% (active).

As for `O=C1c2cccc3cccc(c23)C(=O)N1CCCCCc1n[nH]c(=S)o1`, the CHT activity remaining % of control (hits give low values) result was “inactive”.

Regarding `COc1ccc(-n2nnnc2CNC(=O)c2ccc3ccccc3c2)cc1`, the CHT activity remaining % of control (hits give low values) is 56.6% (active).

For `Cc1ccc(C(=O)NC2CCCC(C)C2C)cc1S(=O)(=O)N1CCCCC1` (stereo not given), the CHT activity remaining % of control (hits give low values) is 43.5% (active).

As for `COC(=O)C(C(=O)Nc1cccc(Cl)c1C)C1CCCC1` (stereo not given), the CHT activity remaining % of control (hits give low values) entry is “inactive”.

For `CCCn1c2ccccc2c2cnn(CC(=O)NCCCN3CCCCC3CC)c(=O)c21` (stereo not given), the CHT activity remaining % of control (hits give low values) is 36.8% (active).

Consider `CN(CCC#N)c1ncnc2scc(-c3ccccc3)c12`, for which the CHT activity remaining % of control (hits give low values) is 50.5% (active).

As to `CCC(C)c1ccc(NC(=S)NCc2ccccn2)cc1` (stereo not given), the CHT activity remaining % of control (hits give low values) was 45.6% (active).

Take `CCn1c(SCCC(C)C)nnc1-c1c[nH]c2ccccc12`: the CHT activity remaining % of control (hits give low values) is 67.1% (active).

Consider `O=C(Nc1nonc1-c1ccc(Cl)cc1)c1ccco1`, for which the CHT activity remaining % of control (hits give low values) was 68.2% (active).

Regarding `CC(=O)Nc1nc2c(s1)C(=O)NCC(C)(C)C2`, the CHT activity remaining % of control (hits give low values) result was “inactive”.

Take `Cc1cccc(C)c1NC(=O)c1ccc(CN2CCc3ccccc3C2)cc1`: the CHT activity remaining % of control (hits give low values) was 53.4% (active).

`CCN(CC)Cc1c(C(=O)N/N=C/c2cccc(OCc3ccc(F)cc3)c2)nnn1-c1nonc1N`: the CHT activity remaining % of control (hits give low values) result is “inactive”.

In the case of `COc1ccc(Cn2c(=O)sc3ccccc32)cc1OC`, the CHT activity remaining % of control (hits give low values) was 63.4% (active).

With `Nc1cc(N2CCCCCC2)c2nonc2c1[N+](=O)[O-]`, the CHT activity remaining % of control (hits give low values) was 68.5% (active).

With `COC(=O)CN1C(C)=Nc2ccc(Br)cc2C1c1ccccc1` (stereo not given), the CHT activity remaining % of control (hits give low values) entry was “inactive”.

In the case of `C/C(=N\N=C(N)N)c1ccc(Cl)cc1`, the CHT activity remaining % of control (hits give low values) was 12.2% (active).

Source of the values: PubChem BioAssay AID493221 (Johns Hopkins Ion Channel Center, 2011).
